Screening data deposited in PubChem BioAssay by several laboratories.
Rows were chosen to be rich in hits. Some 1.5% of all compounds tested hit in one or more screens of this group.
LANA-H2A inh: blocks KSHV LANA binding to histone H2A/H2B | Q9QR71 | cell-free LANA-H2A/H2B peptide, fluorescence polarization | inhibition, % (test concentration not listed) | 0.6% of 320,000 active | AID 2629; in the data active = inhibition mostly above about 10%, no sharp cut-off; inactive = mostly below about 6.7%
GLD-1 TGE inh: GLD-1-TGE RNA interaction inhibition (C. elegans); inhibition, % at 5.96 µM; AID 2280; 0.44% of 320,000 active; purified GLD-1 + fluorescein TGE RNA, fluorescence polarization; Q17339;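 active = percent inhibition above a per-plate cutoff, the plate mean of test compounds plus 3 SD, cut at about 30% in these data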;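 note: 0% = DMSO wells with GLD-1 and probe and 100% = wells lacking GLD-1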
Target sequence (Q17339 whole entry, looked up): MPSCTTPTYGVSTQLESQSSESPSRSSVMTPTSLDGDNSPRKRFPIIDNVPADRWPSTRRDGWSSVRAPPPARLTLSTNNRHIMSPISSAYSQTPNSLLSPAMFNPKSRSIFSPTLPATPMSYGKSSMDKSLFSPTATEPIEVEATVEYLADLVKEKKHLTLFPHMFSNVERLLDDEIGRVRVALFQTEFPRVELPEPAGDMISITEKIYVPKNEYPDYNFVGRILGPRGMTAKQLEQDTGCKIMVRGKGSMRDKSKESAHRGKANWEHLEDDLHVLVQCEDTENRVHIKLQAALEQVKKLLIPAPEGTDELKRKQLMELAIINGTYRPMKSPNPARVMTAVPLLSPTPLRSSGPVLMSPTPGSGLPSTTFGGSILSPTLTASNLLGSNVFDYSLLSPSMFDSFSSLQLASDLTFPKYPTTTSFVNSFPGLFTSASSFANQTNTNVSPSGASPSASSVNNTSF
C-LANA FP: blocks KSHV LANA C-terminal domain binding to DNA; MBP-C-LANA/FAM-LBS DNA binding, fluorescence polarization; inhibition, % at 9 µM; 0.078% of 340,000 active; AID 504423;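 active = highest replicate inhibition at or above 60% at 9 µM, even if other replicates fall short; inactive = all replicates below 60% inhibition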;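 note: 0% = neutral control wells and 100% = 4 µM acridine orange control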
Keap1-Nrf2 PPI: disrupts human Keap1 binding to Nrf2 peptide; AID 504523; inhibition, % at 9.4 µM; 0.15% of 340,000 active; Q14145; Keap1 Kelch-Nrf2 peptide fluorescence polarization, 1536-well; in the data active = inhibition above about 12%;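 note: human Keap1 Kelch domain with fluorescein labeled Nrf2 9mer peptide probe; 0% = neutral control wells and 100% = peptide positive control; higher means more block of Keap1 binding to Nrf2 peptide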
eLon inh: inhibits E. coli Lon protease; purified E. coli Lon protease, fluorescence polarization; inhibition, % at 7.94 µM; 0.42% of 360,000 active; in the data active = inhibition above about 13%, passing the limit was not always enough;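 note: 0% = enzyme with probe and DMSO and 100% = no enzyme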
EBV gp42 block: inhibitors of Epstein-Barr virus glycoprotein 42 | Q1HVG2 | Fluorescence polarization binding assay, mP read-out | inhibition, % (tested at 21.74 µM) | 0.42% of 220,000 active | AID 1085; in the data active = inhibition above about 50%
GLD1 RNA confirm: GLD-1 TGE RNA interaction inhibition, confirmation. shares compounds with GLD-1 TGE inh. GLD-1/FL-TGE RNA fluorescence polarization, biochemical. inhibition, % at 5.96 µM. 10% of 550 active. AID 2459;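 active = average inhibition across triplicates above the hit cutoff set in the primary screen, cut at about 32% in these data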;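 note: 0% = GLD-1 with RNA probe and DMSO and 100% = wells lacking GLD-1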
* hit, by the source's call.

For CNc1nnc(Sc2ncccc2[N+](=O)[O-])s1 the results were LANA-H2A inh -1, GLD-1 TGE inh 40*, C-LANA FP -1, Keap1-Nrf2 PPI 2, eLon inh 4, EBV gp42 block -8 and GLD1 RNA confirm -2.
`O=C(NCCC1=CCCCC1)C(=O)NCc1ccncc1` gave LANA-H2A inh 0, GLD-1 TGE inh 47*, C-LANA FP 1, Keap1-Nrf2 PPI 1, eLon inh -3, EBV gp42 block -4 and GLD1 RNA confirm 13.
For C[C@H](CO)N1C[C@H](C)[C@@H](CN(C)S(=O)(=O)c2cccc(F)c2)OCc2cnnn2CCCC1=O the results were eLon inh 7.
`COc1ccc(C(C)=O)cc1CN1C(=O)C(C)ON=C1c1cccc(C(F)(F)F)c1` (stereo unspecified) gave eLon inh 8.
Screening O=C(C1CC1)N1CCN(S(=O)(=O)c2ccc3c(c2)OCCO3)CC1 returned LANA-H2A inh -1, GLD-1 TGE inh -3, C-LANA FP -4, Keap1-Nrf2 PPI 3, eLon inh -1 and EBV gp42 block 0.
For Cc1cc(/C=C(\C#N)c2nnc(N3CCOCC3)n2-c2ccccc2)c(C)n1-c1ccccc1 the results were LANA-H2A inh 8, GLD-1 TGE inh 49*, EBV gp42 block -4 and GLD1 RNA confirm 5.
Screening O=C(COc1ccc([N+](=O)[O-])cc1)NN=C1CCCC1 returned LANA-H2A inh 1, GLD-1 TGE inh 3, C-LANA FP 1, Keap1-Nrf2 PPI -4, eLon inh -7 and EBV gp42 block -1.
`Cc1ccc(S(=O)(=O)c2c(N)n(Cc3ccco3)c3nc4ccccc4nc23)cc1C` gave LANA-H2A inh 19, GLD-1 TGE inh 20, C-LANA FP 4, Keap1-Nrf2 PPI -10, eLon inh -52 and EBV gp42 block 4.
Screening Cc1cc2c(c(=O)o1)C(c1ccc([N+](=O)[O-])o1)C(C#N)=C(N)O2 (stereo unspecified) returned LANA-H2A inh -2, GLD-1 TGE inh 36*, C-LANA FP 12, Keap1-Nrf2 PPI -1, eLon inh -4, EBV gp42 block -2 and GLD1 RNA confirm -6.
Screening Cc1ccc[n+](-c2nc([O-])sc2/C=N/Nc2ccc([N+](=O)[O-])cc2)c1 returned LANA-H2A inh -2, GLD-1 TGE inh 39*, C-LANA FP 6, Keap1-Nrf2 PPI 3, eLon inh 19, EBV gp42 block 33 and GLD1 RNA confirm 39*.
`COc1cc(/C=C(\C#N)c2nc3ccccc3[nH]2)cc(Br)c1OCc1ccc(F)cc1` gave LANA-H2A inh -3, GLD-1 TGE inh 97*, C-LANA FP -1, Keap1-Nrf2 PPI -2, eLon inh 1, EBV gp42 block -9 and GLD1 RNA confirm -2.
For Oc1ccc(C[C@H]2CNC(=S)N2C[C@H]2CCCN2C[C@H](Cc2ccccc2)N2C[C@H](Cc3ccccc3)N(CC3CCCCC3)C2=S)cc1 the results were eLon inh -5.
Cc1onc(-c2ccccc2)c1C(=O)OCC(=O)NCc1ccc(F)cc1 was read as LANA-H2A inh 9, GLD-1 TGE inh 31*, C-LANA FP 0, Keap1-Nrf2 PPI -4, eLon inh -6, EBV gp42 block 7 and GLD1 RNA confirm -4.
For COc1ccc(CCNC(=O)c2cc(=O)n(C)c(=O)n2C)cc1OC the results were LANA-H2A inh -4, GLD-1 TGE inh -6, C-LANA FP -2, Keap1-Nrf2 PPI 4, eLon inh -3 and EBV gp42 block -4.
Cc1cccc(OCCNc2ccc([N+](=O)[O-])cn2)c1 was read as LANA-H2A inh -1, GLD-1 TGE inh 32*, C-LANA FP 0, Keap1-Nrf2 PPI -1, eLon inh -1, EBV gp42 block -11 and GLD1 RNA confirm 5.
For Cc1cccc(N2CCN(Cc3ccoc3)CC2)c1C the results were LANA-H2A inh 0, GLD-1 TGE inh -2, C-LANA FP 2, Keap1-Nrf2 PPI 0, eLon inh -7 and EBV gp42 block -5.
For CCCc1cc(=O)oc2cc(OCC(=O)NCCN3CCOCC3)c(Cl)cc12 the results were eLon inh -17.
For CCn1c(CSc2nnc(-c3cccnc3)n2-c2ccccc2C)nc2cc(C(=O)O)ccc21 the results were LANA-H2A inh 18*, GLD-1 TGE inh 46*, EBV gp42 block -6 and GLD1 RNA confirm 18.
`CC(=O)n1nc(-c2ccc(C)cc2)nc1NCc1ccco1` gave C-LANA FP 0, Keap1-Nrf2 PPI -6, eLon inh 9 and EBV gp42 block 2.
For O=C(NCc1ccccc1)c1cccc(COc2ccc3c(c2)CCC3)c1 the results were LANA-H2A inh 4, GLD-1 TGE inh 3, C-LANA FP 0, Keap1-Nrf2 PPI -1, eLon inh 3 and EBV gp42 block -5.
For Cc1ccc(/C=C2/NC(=O)N(c3ccccc3)C2=O)o1 the results were LANA-H2A inh -1, GLD-1 TGE inh 50*, C-LANA FP 0, Keap1-Nrf2 PPI -3, eLon inh 4, EBV gp42 block -54 and GLD1 RNA confirm -69.
Screening CN(C(=O)CN1C(=O)NC2(CCc3ccccc32)C1=O)C1CCCCC1 (stereo unspecified) returned LANA-H2A inh -2, GLD-1 TGE inh 6 and eLon inh 6.
Screening CCOC(=O)C1C(c2ccc3c(c2)OCO3)NC(=O)NC1(O)C(F)(F)F (stereo unspecified) returned LANA-H2A inh 3, GLD-1 TGE inh 33*, C-LANA FP -1, Keap1-Nrf2 PPI -7, eLon inh 2, EBV gp42 block -23 and GLD1 RNA confirm -10.
For Cc1c(NC(=O)C(C)n2cc([N+](=O)[O-])cn2)c(=O)n(-c2ccccc2)n1C (stereo unspecified) the results were LANA-H2A inh -2, GLD-1 TGE inh -1, C-LANA FP -16, Keap1-Nrf2 PPI -3, eLon inh -7 and EBV gp42 block -6.
O=C(CCC1N=C2c3ccccc3N=C(SCc3ccccc3Cl)N2C1=O)NCc1ccco1 (stereo unspecified) was read as LANA-H2A inh 3, GLD-1 TGE inh 2, C-LANA FP 0, Keap1-Nrf2 PPI -3, eLon inh 3 and EBV gp42 block -7.
CCCc1nc2c(C)cc(Br)cn2c1Cc1ccsc1 was read as eLon inh 9.
`Cc1ccc(S(=O)(=O)c2cc3ccc(O)cc3oc2=O)cc1C` gave LANA-H2A inh 1, GLD-1 TGE inh 32*, C-LANA FP -1, Keap1-Nrf2 PPI 2, eLon inh -5 and GLD1 RNA confirm 4.
`CN(C(=O)CN1C(=O)c2cccc(N)c2C1=O)C1CCCCC1` gave LANA-H2A inh 1, GLD-1 TGE inh 45*, C-LANA FP 7, Keap1-Nrf2 PPI 2, eLon inh 22 and GLD1 RNA confirm 49*.
